{"source": "PubChem BioAssay AID1275", "about": "(Emory University Molecular Libraries Screening Center, 2008)", "note": "The campaign covered roughly 1,000 compounds. About 160 (16%) were called active. How the calls were made is not given here. Some of the results follow."}
{"target": "Neutrophil cytosol factor 1 (Homo sapiens) (UniProt P14598)", "sequence (P14598 whole entry, looked up)": "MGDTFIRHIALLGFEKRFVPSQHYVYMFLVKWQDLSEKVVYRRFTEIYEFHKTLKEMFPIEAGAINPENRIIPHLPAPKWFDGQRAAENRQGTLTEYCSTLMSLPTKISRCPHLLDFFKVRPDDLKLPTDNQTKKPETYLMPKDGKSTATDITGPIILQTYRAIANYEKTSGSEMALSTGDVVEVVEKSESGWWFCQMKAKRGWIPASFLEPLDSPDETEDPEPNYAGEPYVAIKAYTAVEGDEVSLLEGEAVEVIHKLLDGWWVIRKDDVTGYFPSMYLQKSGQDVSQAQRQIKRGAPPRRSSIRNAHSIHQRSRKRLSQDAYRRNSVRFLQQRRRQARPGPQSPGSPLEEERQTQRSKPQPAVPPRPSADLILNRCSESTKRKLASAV", "experiment": "blockers of ligand binding to p47phox – biochemical, NADPH oxidase regulatory subunit, fluorescence polarization, dose response (AID 1275)", "details": "at 12.5 µM"}
{"compound": "N#CC(C#N)=C1C=C2C=C(N3CCCCC3)CCC2CC1", "note": "(stereo unspecified)", "percent of control, lower = inhibition": "107 (active)"}
{"compound": "Cc1ccc(-n2c(C)cc(C3N=C(N)Nc4nc5ccccc5n43)c2C)c(C)c1", "note": "(stereo unspecified)", "percent of control, lower = inhibition": "66.2 (active)"}
{"compound": "CCN1CCN(Cc2ccc(NC(=O)c3ccc(C)c(NC(=O)c4c[nH]c5cc(C(F)(F)F)ccc5c4=O)c3)cc2C(F)(F)F)CC1", "percent of control, lower = inhibition": "53.8 (active)"}
{"compound": "CN(C)c1ccc(/C=C/C(=O)c2cc(Cl)ccc2O)cc1", "percent of control, lower = inhibition": "50.8 (active)"}
{"compound": "Cc1ccc2cc3c(N)c4c(C)ccc(C)c4nc3nc2c1", "percent of control, lower = inhibition": "51.8 (active)"}
{"compound": "CN(C)c1ccc(/C=C(\\C#N)C(=O)c2ccccc2)cc1", "percent of control, lower = inhibition": "69.6 (active)"}
